Records with an inconclusive call do not appear. A call without a number means that no potency is given here. Unmarked numbers belong to inactive results. Calls of active or inactive are those of the source. Calls come from the whole dose curve; as a rule, active = well fitted inhibition curve with a large enough effect; inconclusive = small, poorly fitted or top-dose-only effect; inactive = flat fitted curve, though single readings scatter.
Target: Calcium and integrin-binding protein 1 (Homo sapiens) (UniProt Q99828)
Assay: Primary qHTS for Identification of Calcium Integrin Binding Protein 1 (CIB1) Competitor (AID 1508620);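 note: GST tagged CIB1 binding a fluorescein labelled alphaIIb integrin peptide tracer; top concentration of the series differs between compounds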
Settings: CIB1-GST / FITC-alphaIIb peptide fluorescence polarization; series mostly up to 114 µM
Outline: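 CIB1-GST (1 uM final) and compound incubated 15 min at room temperature before adding FITC-alphaIIb peptide tracer (100 nM final). Competition for binding read by fluorescence polarization (ex 480, em 540) after another 15 min at room temperature.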

Calcium and integrin-binding protein 1 (Homo sapiens), sequence (Q99828 whole entry, looked up): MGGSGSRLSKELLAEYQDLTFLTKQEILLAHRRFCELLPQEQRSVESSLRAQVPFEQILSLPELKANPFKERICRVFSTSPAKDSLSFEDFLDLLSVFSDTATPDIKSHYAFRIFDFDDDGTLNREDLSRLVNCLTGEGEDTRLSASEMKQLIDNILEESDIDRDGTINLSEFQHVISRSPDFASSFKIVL

| Structure (SMILES) | Potency | activity change, negative = inhibition |
| --- | --- | --- |
| CC(C)=CCCC1(C)C2CCC1(C)C(O)C2 (centres undefined) | inactive | – |
| O=C(NCCCCCCCCNC(=O)C(Cl)Cl)C(Cl)Cl | inactive | – |
| CC(CCC1(O)OC2CC3C4CC=C5C[C@@H](O[C@@H]6O[C@H](CO)[C@@H](O[C@@H]7O[C@@H](C)[C@H](O)[C@@H](O)[C@H]7O)[C@H](O)[C@H]6O[C@@H]6O[C@@H](C)[C@H](O)[C@@H](O)[C@H]6O)CC[C@]5(C)C4CC[C@]3(C)[C@@]2(O)[C@@H]1C)CO[C@@H]1O[C@H](CO)[C@@H](O)[C@H](O)[C@H]1O (some centres undefined) | inactive | – |
| CNCCN1CCC(c2cc(CN(C)C(=O)c3cccc(Oc4ccccc4)c3)ccn2)CC1 | inactive | – |
| COc1cc(O)cc(/C=C/c2cccc(O)c2)c1 | inactive | – |
| CC(=O)O[C@H]1C[C@H](OC(C)=O)[C@]2(C)[C@H](CC[C@@]34O[C@@H]3C3=C(C)C(=O)O[C@@H]3C[C@H]42)C1(C)C | inactive | – |
| CC1(C)SCCN(S(=O)(=O)c2ccc(Oc3ccncc3)cc2)[C@H]1C(=O)NO | inactive | – |
| COc1c(C(O)CC(C)C)ccc2c1C(=O)OCc1cc(C)cc(O)c1O2 (centres undefined) | inactive | – |
| CC1=CC2/C=C(\C)CCC(O)C/C=C/C(=O)OC23C(=O)NC(CC(C)C)C3C1C (centres undefined) | inactive | – |
| Nc1nc(OCc2cc(Br)cs2)c2[nH]cnc2n1 | inactive | – |
| CC1(NC(=O)c2ccc(C#Cc3cccc(F)c3)cn2)COC1 | inactive | – |
| CC(=O)O[C@@H]1C[C@]2(C)[C@@]3(CCC4[C@@]5(C)CC[C@H](O[C@@H]6O[C@H](C(=O)O)[C@@H](O)[C@H](OC7OC(CO)C(O)C(O)[C@H]7O[C@@H]7O[C@@H](C)[C@H](O)[C@@H](O)[C@H]7O[C@@H]7OC[C@](O)(CO)[C@H]7O)[C@H]6OC6OC(CO)C(O)C(O)C6O)C(C)(C)C5CC[C@]42C)OC[C@@]12CCC(C)(C)CC23 (some centres undefined) | – | -0.726% [at 12.4 µM] |
| CNCCC(c1cccs1)c1ccc(O)c2ccccc12 (centres undefined) | inactive | – |
| COc1ccc([C@H]2Cc3cccc(O)c3C(=O)O2)cc1OC | inactive | – |
| C=C(C)Cn1c(SCC(=O)c2cccs2)nc2sc3c(c2c1=O)CCCC3 | inactive | – |
| CC1(C)CC[C@]23CO[C@@]4(CCC5[C@@]6(C)CC[C@H](O[C@@H]7OC[C@H](O[C@@H]8O[C@H](CO)[C@@H](O)[C@H](O)[C@H]8O[C@@H]8OC[C@@H](O)[C@H](O)[C@H]8O)[C@H](O)[C@H]7O)[C@@](C)(CO)C6CC[C@@]5(C)[C@]4(C)CC2=O)[C@@H]3C1 (some centres undefined) | inactive | – |
| O=C(Nc1ccc(-c2ccc(Cl)c(Cl)c2)cc1)C1=C(O)c2ccccc2S(=O)(=O)N1 | inactive | – |
| COC(=O)/C=C/C=C/C(=O)OC1C=C2COC(=O)C2(O)C2(C)CCCC(C)(C)C12 (centres undefined) | inactive | – |
| C=C1/C(=C/C=C2\CCC[C@]3(C)[C@@H]([C@H](C)/C=C/[C@H](O)C4CC4)CC[C@@H]23)C[C@@H](O)C[C@@H]1O | inactive | – |
| O=C([C@@H](Cc1cccc(C(F)(F)F)c1)NS(=O)(=O)c1cc(F)c2c(c1)CCNC2)N1CCCC1 | inactive | – |

| Structure (SMILES) | Potency | activity change, negative = inhibition |
| --- | --- | --- |
| C/C=C/C=C/C=C/C(=O)O[C@@H]1C=C(CO)C(O)(C(=O)OC)[C@@]2(C)CCCC(C)(C)C12 (some centres undefined) | inactive | – |
| CCC/C=C/c1cc2c(C=O)c(O)c(CC=C(C)C)cc2o1 | inactive | – |
| CC12CCC3C1C(c1c(cc(O)c(C(=O)c4ccccc4)c1O)O2)C3(C)C (centres undefined) | inactive | – |
| CC/C(C)=C/C(=O)OC1C(OC2(C)CCC3C(C4C(C)CCC42)C3(C)C)OC(C)C(O)C1O (centres undefined) | inactive | – |
| COc1cc(C(N)=O)nc(-c2ccccn2)c1O | inactive | – |
| COc1ccc2cc(-c3cc(-c4cc(Cl)cc(Cl)c4)nn3C(C)c3ccc(C(=O)NCCC(=O)O)cc3)ccc2c1 (centres undefined) | inactive | – |
| CC(=O)OC/C(=C/C(=O)O)CC[C@@H]1C(C=O)=CC[C@@H]2C(C)(C)CCC[C@@]12C | inactive | – |
| CC(C)=C[C@@H]1[C@H](CO[C@@H]2O[C@H](CO)[C@@H](O)[C@H](O)[C@H]2O)C1(C)C | inactive | – |
| CC(=O)Nc1cccc(-c2csc(Nc3cc(C)ccn3)n2)c1 | inactive | – |
| COC(=O)C[C@H]1C(C)(C)[C@H](OC(=O)c2ccccc2)C2CC3=C4CC(=O)O[C@@H](c5ccoc5)[C@]4(C)CCC3[C@@]1(C)C2=O (some centres undefined) | inactive | – |
| CCc1ccccc1OC[C@@H](O)CN[C@H]1CCCc2ccccc21 | inactive | – |
| Cc1cc(C)c(S(=O)(=O)n2cc(C)cc2C)c(C)c1 | inactive | – |
| C[C@@H]1O[C@@H](O[C@H]2[C@H](O[C@H]3CC[C@@]4(C)C(CC[C@]5(C)C4C=C[C@]46OC[C@@]7(CCC(C)(C)C[C@H]74)[C@@H](O[C@@H]4O[C@@H](C)[C@H](O)[C@@H](O)[C@H]4O)C[C@]65C)[C@]3(C)CO)O[C@H](CO)[C@@H](O)[C@@H]2O[C@@H]2O[C@H](CO)[C@@H](O)[C@H](O)[C@H]2O)[C@H](O)[C@H](O)[C@H]1O (some centres undefined) | inactive | – |
| COc1ccc2[nH]c(=O)c3c(c2c1)OC(C)(C)C=C3 | inactive | – |
| C=C1CCC2[C@](C)(CCC[C@@]2(C)C=O)[C@H]1CC/C(C)=C/CO (some centres undefined) | inactive | – |
| Cc1cnc(-c2ccccc2C(C)C)nc1NCc1ccc(-n2ccnn2)cc1 | inactive | – |
| COc1cc(N(C)CCN(C)C)c(N)cc1Nc1nccc(-c2cn(C)c3ccccc23)n1 | inactive | – |
| COc1cc(C[C@H]2C(=O)OC[C@@H]2Cc2ccc(OC)c(OC)c2)ccc1O | inactive | – |
| O=S(=O)(c1ccccc1)N(CC(F)(F)F)c1ccc(C(O)(C(F)(F)F)C(F)(F)F)cc1 | inactive | – |
